Assay outcomes (PubChem)
p53ts 32C kill – p53ts cell cytotoxicity, permissive temperature; H1299-p53A138V at 32C, ATP luminescence viability, 24 h; Potency, µM (series often up to 46.1 µM), usual class: cytotoxic; actives 0.93% (n = 130,000); AID 924; note: nearly all actives have a fitted effect of over 55% in size
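Cells: H1299 p53ts (A138V), 600/well, pre-incubated 16–30 h at 37C. Cpd up to 46 uM, 24 h, 32C. Readout: ATPlite luminescence, 20 min RT. Normalization: DMSO vs tamoxifen 100 uM. AC50 by Hill equation.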
Imprint erasure – induces erasure of genomic imprints in mouse ES cells; mouse ES Peg3-LacZ reporter, beta-gal luminescence, 40 h; Potency, µM (series often up to 60.7 µM), hits mostly activators; actives 0.02% (n = 110,000)
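Gelatin-coated wells received 300 freshly trypsinized female ES cells with a Peg3LacZ-Neo reporter on the maternal allele, then incubated 40 hours at 37C. BetaGlo was added for 5 minutes at room temperature before a single luminescence read.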
IkB signaling – inhibitors of IkB signaling in ABC-DLBCL cells; ABC-DLBCL IkBa-CBG/CBR dual luciferase ratio, 4 h; response scale: scaled: untreated 0%, proteasome inhibitor 100%; Potency, µM (highest dose often 57.1 µM); actives 0.04% (n = 110,000); AID 445; active = well fitted curve in the direction sought with a large enough effect in the signal ratio, not every such curve was filed as active; inconclusive = small, poorly fitted or top-dose-only effect, or a change in a side signal; the % refers to the signal ratio;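 note: the direction sought is a rising ratio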
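Luminescence ratio of IκBα-fused green versus native red beetle luciferase in OCI-Ly3 cells, 4 h post-doxycycline with compound; red signal alone, scaled from basal (0%) to zero light (-100%), flagged nonspecific or cytotoxic effects.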
p53ts 39C tox – cytotoxicity in p53ts cells at nonpermissive temperature; H1299-p53A138V viability at 39C, ATP luminescence, 24 h; Potency, µM (series often up to 46.1 µM), hits mostly cytotoxic; actives 1.5% (n = 130,000); AID 902; note: nearly all actives have a fitted effect of over 55% in size
Large screens that a line does not name were inactive; ! = not confirmed by another sample. In the library only some 1.6% were active in any assay of this set; here they are far more common. Unless noted, calls come from the whole dose curve; as a rule, active = well fitted curve in the direction sought with a large enough effect; inconclusive = small, poorly fitted or top-dose-only effect, or another doubt; inactive = no such curve, though single readings can be large; an effect the other way counts as inactive or inconclusive.

CC(C)[C@@H]1O[C@H](/C=C\c2ccccc2)OCC1(C)C	none (no result: Imprint erasure)
CCCCCCCCNC(C)C(O)c1ccc(SC(C)C)cc1 (configuration not stated)	p53ts 32C kill inconclusive, p53ts 39C tox 20µM (no result: IkB signaling)
COC(=O)c1ccccc1NC(=O)CSc1nnc(-c2ccc(C)cc2)o1	none (no result: Imprint erasure, IkB signaling)
c1ccc2sc(-c3ccc4c(c3)OCO4)nc2c1	p53ts 32C kill 15.8µM, IkB signaling inconclusive, p53ts 39C tox 7.94µM
CC(=O)[C@]1(O)CC[C@@H]2[C@H]3C[C@@H](C)C4=CC(=O)CC[C@@]4(C)[C@H]3[C@@H](O)C[C@]21C	IkB signaling inconclusive (no result: Imprint erasure)
Cc1ccc(-c2c(C(=O)N3CCN(c4cccc(C)c4)C(C)C3)oc(=O)c3ccccc23)cc1 (configuration not stated)	IkB signaling inconclusive
COc1ccc(C(=O)Nc2ccccc2C(N)=O)cc1	p53ts 32C kill 13µM, IkB signaling inconclusive, p53ts 39C tox 13µM
O=C(COc1ccccc1Cl)Nc1nc2c(s1)CCCC2	none
O[C@@H]1CC[C@H]2Cc3ccccc3N=C21	none (no result: p53ts 32C kill, Imprint erasure, p53ts 39C tox)
COc1ccc2c(c1)CCC1C2CC[C@]2(C)[C@H](NCCCCCCN3C(=O)C=CC3=O)CC[C@@H]12 (some centres not stated)	none (no result: Imprint erasure)
CC(C)c1ccc2oc(-c3cccc(NC(=O)c4ccc5c(c4)OCCO5)c3)nc2c1	p53ts 32C kill inconclusive, IkB signaling inconclusive, p53ts 39C tox 10µM
CC1=C(C(=O)OC2CCCCCC2)C(c2cccc(Cl)c2)CC(=O)N1 (configuration not stated)	IkB signaling inconclusive, p53ts 39C tox 20µM
COc1cc2nc(SCC(=O)Nc3ccccc3C)n3nc(CCn4c(C)nc5ccccc54)nc3c2cc1OC	none
O=C(O)c1cccc(SSc2cccc(C(=O)O)c2)c1	none
CCOC(=O)c1sc(NC(=O)c2ccco2)nc1C	none
CC(C)(C)C(=O)Nc1ccc(-c2cn3ccsc3n2)cc1	p53ts 32C kill 0.631µM, p53ts 39C tox 0.794µM
Nc1nc(CC(=O)O)cs1	none
COc1ccc(C(=O)Nc2nnc(C)s2)cc1	p53ts 32C kill 13µM, IkB signaling inconclusive, p53ts 39C tox 13µM
c1ccc([C@H](c2cccc3c2ccc2ccccc23)[C@H](c2ccccc2)c2cccc3c2ccc2ccccc23)cc1	none (no result: Imprint erasure)
Cc1ccc2nc(-c3ccc4c(c3)OCCO4)cc(C(=O)O)c2c1	p53ts 32C kill 15.8µM, IkB signaling inconclusive, p53ts 39C tox 10µM
CC(=O)Nc1ccc(NC(=O)CCc2c(C)nc3c(c(C)nn3-c3ccc(C)cc3)c2C)cc1	IkB signaling inconclusive, p53ts 39C tox 7.94µM
CC1CC(C)CN(S(=O)(=O)c2ccc(C(=O)Nc3nnc(-c4cccs4)o3)cc2)C1 (configuration not stated)	p53ts 39C tox 15.8µM
N#C/C(=C(\O)C(=O)O)c1ccc(-c2cccc3ccccc23)cc1	none
O=C(O)CCCCn1cnc2c(=S)nc[nH]c21	none
CCS(=O)(=O)c1ncc(Cl)c(C(=O)N(Cc2ccccc2)c2ccc(OC)cc2)n1	p53ts 32C kill 20µM, IkB signaling inconclusive, p53ts 39C tox 5µM
C=C1c2ccccc2O[C@H](C(=O)OCC)[C@@H]1C1CCCCC1 (tested in a mixture with another compound)	none (no result: p53ts 32C kill, IkB signaling, p53ts 39C tox)
Cc1cc(C)nc(N(C#N)CC(=O)N2CCC(C(N)=O)CC2)n1	p53ts 32C kill 4µM
CCS(=O)(=O)c1ncc(Cl)c(C(=O)Nc2c(C(=O)Nc3cccc(C)c3)oc3ccccc23)n1	p53ts 32C kill inconclusive, IkB signaling inconclusive, p53ts 39C tox 20µM
COc1ccc(/C=N/NC(=O)c2ccc3c(c2)OCCO3)cc1[N+](=O)[O-]	none (no result: p53ts 32C kill, Imprint erasure, IkB signaling)
CCN(CC)CCn1c(NCc2ccc(OC)cc2)nc2ccccc21	none
CCS(=O)(=O)Nc1ccc(-c2cn3ccsc3n2)cc1	p53ts 32C kill inconclusive, p53ts 39C tox inconclusive
COc1ccc(-c2cc(C(F)(F)F)nc(S(C)(=O)=O)n2)cc1	p53ts 32C kill inconclusive, p53ts 39C tox 20µM
CC1(C)CCCC(C)(C)N1CC(O)COCCOc1ccc(Br)cc1 (configuration not stated)	p53ts 32C kill inconclusive, p53ts 39C tox 4.47µM (no result: Imprint erasure, IkB signaling)
COc1ccc(C(=O)Nc2cccc(C)c2)cc1	p53ts 32C kill 6.3µM, IkB signaling inconclusive, p53ts 39C tox 5µM
COc1cccc(NC(=O)Nc2cc(-c3cn4cccnc4n3)ccc2OC)c1	p53ts 32C kill 10µM, IkB signaling inconclusive, p53ts 39C tox 10µM
Cc1cc(C(C)(C)CC(C)(C)C)ccc1OCCOCC[N+](C)(C)Cc1ccccc1	p53ts 32C kill 25.1µM!, p53ts 39C tox 25.1µM!
O=C(O)[C@H](C1NCCS1)N1C(=O)c2ccccc2C1=O (some centres not stated)	none (no result: p53ts 32C kill, IkB signaling, p53ts 39C tox)
COc1ccc(-n2c(C)cc(/C=N/Nc3nnc(C)n3N)c2C)cc1	p53ts 32C kill inconclusive, p53ts 39C tox 10µM (no result: Imprint erasure, IkB signaling)
Cc1ccccc1NC(=O)Nc1ccc2nc(N3CCN(C)CC3)cc(C)c2c1	IkB signaling inconclusive
COC(=O)Nc1nnc(-c2ccccc2Cl)s1	p53ts 32C kill 10µM, Imprint erasure inconclusive, p53ts 39C tox 12.6µM
Cc1ccc(S(=O)(=O)c2c(C)nn(C(C)(C)C)c2OC(=O)c2ccc(Br)o2)cc1	p53ts 32C kill 10µM, IkB signaling inconclusive
Cc1ccc(S(=O)(=O)c2c(C)nn(C(C)(C)C)c2OC(=O)c2cccs2)cc1	p53ts 32C kill inconclusive, p53ts 39C tox 16µM
Cc1ccc(-c2noc(-c3ccc(N4CCC(C)CC4)c([N+](=O)[O-])c3)n2)cc1	none
CCS(=O)(=O)c1ncc(Cl)c(C(=O)Nc2ccccc2)n1	p53ts 32C kill inconclusive, IkB signaling inconclusive, p53ts 39C tox 4µM
O=C(CSc1nnc(-c2ccccc2)o1)Nc1ccccc1F	p53ts 32C kill 12.6µM, IkB signaling inconclusive, p53ts 39C tox 10µM
COC(=O)c1ccc(Cn2c(SCc3cccc(C)c3)nc3ccncc32)cc1	p53ts 32C kill 25.1µM, p53ts 39C tox inconclusive
Cc1c(Cl)cccc1-c1ccc(/C=C(\C#N)c2nc3ccccc3[nH]2)o1	p53ts 32C kill inconclusive, p53ts 39C tox 13µM
CC(C)CC(=O)Nc1cccc(-c2cn3cccnc3n2)c1	p53ts 32C kill inconclusive, p53ts 39C tox inconclusive
CCOc1ccc(N(CC)C(=O)c2cc3c(s2)-c2ccc(Cl)cc2SC3)cc1	p53ts 39C tox 20µM
COc1cc(N=c2c([N+](=O)[O-])nn(-c3ccc4c(c3)OCCO4)n2O)cc(OC)c1	p53ts 39C tox 11µM (no result: p53ts 32C kill, Imprint erasure, IkB signaling)
Cc1cc(C2=NNC(=NC3CC3)SC2)c(C)n1-c1ccccc1	p53ts 39C tox 10µM (no result: p53ts 32C kill, Imprint erasure, IkB signaling)
COc1ccc(-c2cc(C(=O)NCc3cccs3)no2)cc1OC	none
CCC1CCCCN1CCCNC(=O)c1cc2c(Cl)nc3ccc(C)cc3c2s1 (configuration not stated)	p53ts 39C tox 12.6µM
O=C1C=C(NCCc2cc(Br)c(O)c(Br)c2)C(=O)c2ncccc21	p53ts 32C kill inconclusive, IkB signaling inconclusive, p53ts 39C tox inconclusive
O=C(c1ccccc1)[C@H](Nc1ccc2ccccc2c1)c1ccccc1	none
CC1(C)Oc2cc3c(cc2O1)OC(C)(C)O3	none (no result: Imprint erasure, IkB signaling)
